Source: PubChem
Sampled rows, rich in hits. Any-hit rate of the full collection: about 2.5%.
Mcl1-Bid inh – Mcl-1/Bid binding inhibitors, primary screen, biochemical, TR-FRET, 1536-well. Induced myeloid leukemia cell differentiation protein Mcl-1 (Homo sapiens), Q07820. inhibition, % at 21.7 µM. TR-FRET Mcl-1/Bid-Dy647 peptide binding. actives 0.97% (n = 220,000). AID 1021, 2008;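 active means compounds that cut the binding signal by more than half at the single screening dose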;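 further: His-tagged Mcl-1 with europium anti-His antibody binding Bid BH3 peptide; 0% = Mcl-1 plus peptide wells and 100% = peptide-only wells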
Target sequence (Q07820 whole entry, looked up): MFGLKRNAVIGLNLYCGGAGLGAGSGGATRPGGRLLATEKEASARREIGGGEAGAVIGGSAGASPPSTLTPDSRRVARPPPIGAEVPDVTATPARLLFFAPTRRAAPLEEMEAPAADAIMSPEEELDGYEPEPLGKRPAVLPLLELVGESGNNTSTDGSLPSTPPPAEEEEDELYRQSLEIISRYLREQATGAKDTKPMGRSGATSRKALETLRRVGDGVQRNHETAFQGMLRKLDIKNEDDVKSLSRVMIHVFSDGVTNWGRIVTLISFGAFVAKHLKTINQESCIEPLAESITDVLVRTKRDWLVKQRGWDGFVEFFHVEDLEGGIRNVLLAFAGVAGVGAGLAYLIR
Bim-Mcl-1 – inhibitors of Bim peptide binding to Mcl-1, primary screen, biochemical, bead-based flow cytometry, multiplex; actives 0.1% (n = 190,000); Induced myeloid leukemia cell differentiation protein Mcl-1 (Homo sapiens), Q07820; inhibition, % at 10 µM; Bim peptide-Mcl-1 binding; AID 1009, 2008; in the data active means inhibition above about 40%;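 further: 0% = no compound tracer wells and 100% = peptide blocker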
14-3-3 Bad inh – inhibitors of 14-3-3 zeta/Bad binding, primary screen, biochemical, TR-FRET, bovine 14-3-3 zeta. TR-FRET 14-3-3zeta/Dy647-pBad peptide displacement, 1 h. inhibition, % at 21.7 µM. actives 0.71% (n = 220,000). 14-3-3 protein zeta/delta (Bos taurus), P63103;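 active means inhibition above about 70%, limit read from the data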;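 further: 0% = full 14-3-3 plus peptide FRET controls and 100% = background without 14-3-3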
Target sequence (P63103 whole entry, looked up): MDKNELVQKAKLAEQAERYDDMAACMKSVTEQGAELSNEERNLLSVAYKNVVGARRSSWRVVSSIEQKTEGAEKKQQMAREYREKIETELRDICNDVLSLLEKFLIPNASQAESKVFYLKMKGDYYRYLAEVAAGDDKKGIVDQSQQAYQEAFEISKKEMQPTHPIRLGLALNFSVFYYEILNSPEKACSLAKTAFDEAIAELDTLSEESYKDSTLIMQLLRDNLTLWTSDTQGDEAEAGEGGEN
MCL1 BIM primary – inhibitors of MCL1 binding to BIM-BH3, primary screen, biochemical, fluorescence polarization; Induced myeloid leukemia cell differentiation protein Mcl-1 (Homo sapiens), Q07820; GST-MCL1 / FITC-Bim-BH3 fluorescence polarization; inhibition, % at 10.9 µM; actives 0.68% (n = 320,000);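 active means inhibition above the mean inhibition of all tested compounds plus 3 SD, set per campaign, cut at about 40% in these data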;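 further: 0% = DMSO wells and 100% = unlabeled Bim-BH3 peptide control; higher means more loss of mP so more displacement of Bim peptide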
Mcl1-Noxa inh – Mcl-1/Noxa binding inhibitors, primary screen, biochemical, TR-FRET, 1536-well; inhibition, % at 21.7 µM; AID 1022, 2008; TR-FRET Mcl-1/Noxa peptide binding, 2 h; actives 1.5% (n = 220,000); Induced myeloid leukemia cell differentiation protein Mcl-1 (Homo sapiens), Q07820;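 active means compounds that cut the protein-peptide binding signal by more than 50% relative to plate controls in a single-dose test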;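 further: His-tagged Mcl-1 with rhodamine Noxa BH3 peptide and terbium anti-His antibody; 0% = Mcl-1 plus Noxa peptide wells and 100% = peptide-only wells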
The depositor's hits bear a star; . = not tested or not shown; [ ] = dose if it differs, or a comment.

SMILES	Mcl1-Bid inh	Bim-Mcl-1	14-3-3 Bad inh	MCL1 BIM primary	Mcl1-Noxa inh
COc1ccc(Nc2nc(N)c([N+](=O)[O-])c(NCc3ccccc3)n2)cc1	29	.	-5	1	51*
O=C(NC1CCCN(Cc2ccc(Cl)cc2)C1)C1CCC1 (stereo not given)	.	.	.	-2	.
COc1ccc(-c2ccnc3nc(-n4cccc4)nn23)cc1	14	-3	45	-2	51*
CC(C)Cc1cc(-c2ccco2)c(C#N)c(N)n1	-16	48*	-9	1	0
COc1ccc2c3c([nH]c2c1)C1CC2C(CC(O)C(OC)C2C(=O)O)CN1CC3 (stereo not given)	-124	.	-3	41*	10
COc1cccc(Nc2nc(-c3cccc(N4C(=O)c5ccccc5C4=O)c3)cs2)c1	0	0	84*	3	31
CC(=O)OCCCNc1cc(Sc2nc3ccccc3s2)c2nonc2c1[N+](=O)[O-]	-67	4	1	15	64*
Cc1cc2cc(CNC(=O)C(C)Oc3ccccc3)ccc2n1C (stereo not given)	-53	.	0	41*	9
COc1ccc2nc(C)cc(SCC(=O)N/N=C/c3c(OC)ccc4ccccc34)c2c1	64*	-12	96*[fluorescence artefact?]	-6	3
N=C1C(c2nc(-c3ccc(Cl)cc3)cs2)=C(O)CN1NC(=O)c1ccc(O)cc1	-26	.	77*	-2	47
O=C(CCl)NN=C(c1ccccc1)c1ccccc1	-32	-1	-9	0	-7
COc1cc(OC)c(C2Nc3ccccc3NC3=C2C(=O)CC(C)(C)C3)cc1OC (stereo not given)	.	.	.	10	.
N#C/C(=C\c1ccccc1)C(=O)Nc1ccccn1	.	.	.	-3	.
COc1ccccc1NC(=O)c1ccc(NC(=O)c2cc3c(s2)CCC3)cc1	-21	-10	79*[fluorescence artefact?]	8	-27
Cc1nnc(NC(=O)c2ccc3ccccc3c2)o1	-7	-1	0	3	-7
O=C(O)CC1S/C(=N/N=C/c2ccc(-c3ccccc3[N+](=O)[O-])o2)NC1=O (stereo not given)	-47	2	37	18	27
COc1cc(C2CC(=O)N3CN(c4ccccc4C)CSC3=C2C#N)cc(OC)c1OC (stereo not given)	-21	-4	26	-4	17
N#Cc1c(NC(=S)NC(=O)c2ccccc2)sc2c1CCC2	8	-4	-3	7	37
CC(=O)Nc1ccc(NC(=O)CC2Nc3cccc4cccc(c34)NC2=O)cc1 (stereo not given)	-116	-1	.	9	35
COCCn1c(-c2ccc(F)cc2)nc2oc3cc(OC)ccc3c(=O)c2c1=O	38	.	29	1	-23
CCOC(=O)c1sc(NC(=O)CSc2nc(C)cc(C)c2C#N)c(C#N)c1C	66*	0	27	1	-60
CC(C)NC(=O)COC(=O)c1ccc(S(=O)(=O)N2CCCC2)cc1	-30	0	-21	-8	10
COC(=O)c1ccccc1NC(=O)c1ccc(-c2ccc(Br)cc2)o1	-5	-1	8	6	19
FC(F)(F)c1cccc(N2CCN(Cc3ccoc3)CC2)c1	54*	-1	42	7	12
CCCCC(=O)c1ccc(O)cc1	-17	4	-20	3	12
SMILES	Mcl1-Bid inh	Bim-Mcl-1	14-3-3 Bad inh	MCL1 BIM primary	Mcl1-Noxa inh
COc1ccc(NC(=S)Nc2ccccc2)cn1	-54	-1	-1	14	5
N#C/C(=C/c1ccc(-c2ccc(S(N)(=O)=O)cc2)o1)C(=O)Nc1ccccc1	-18	3	3	6	36
O=C1CCc2cc(S(=O)(=O)NCCCC(=O)N3CCN(Cc4ccc5c(c4)OCO5)CC3)ccc2N1	-55	40*	-2	-1	3
O=C(NC(=S)Nc1ccc(-c2ccc(CO)o2)cc1)c1cccs1	-20	-3	3	0	63*
C=CCSC1=Nc2sccc2C2=NC(=O)CN12	22	0	18	18	56*
COc1ccc(NC(=O)c2cc(-c3ccncc3)nc3ccc(Br)cc23)cc1OC	.	.	.	-19	.
COc1ccc(NC(=O)CSc2ccccn2)cc1OC	-17	-4	72*	4	-6
CCC1c2ccc(C)n2CCN1C(=O)Nc1ccccc1C(=O)OC (stereo not given)	-37	-5	2	44*	11
O=C(/C=C/c1cccs1)Nc1scc(-c2ccccc2)c1C(=O)O	93*	-2	92*	.	46
Cc1cccc(C)c1NC(=O)c1cccc2c1-c1ccccc1C2=O	2	-2	-7	-18	-17
Cn1nc(-c2ccc(Cl)cc2)c2cc(C(=O)NCCN3CCOCC3)sc21	94*	3	8	0	11
CC(C)(C)NC(=O)NC(=O)CN1CCc2ccccc21	-19	4	-2	4	14
Cc1ccc2c(c1)N(C(=O)CCC(=O)N1CCCCC1)CCO2	.	.	.	1	.
COc1ccc(-c2c(C)oc3c(CN4CCCCC4C)c(O)ccc3c2=O)cc1 (stereo not given)	.	.	.	-6	.
Fc1ccc(CSc2ccc(-c3ccco3)nn2)cc1	61*	-4	-5	10	4
O=C(NCc1ccco1)c1ccc2c(=O)n(Cc3ccco3)c(SCC(=O)N3CCCC3)nc2c1	0	-2	-3	17	54*
CCOC(=O)c1c(NC(=S)Nc2ccc(Cl)cc2)sc2c1CCN(C)C2	-83	-25	-28	-41	13
Cc1c(Cc2c(C)n(C)n(-c3ccccc3)c2=O)c(=O)n(-c2ccccc2)n1C	0	-3	-8	3	10
COc1cc(OC)cc(C(=O)N[C@H](C(=O)OCC(=O)Nc2ccc(F)c(F)c2)C(C)C)c1	-17	-7	-5	4	-1
CN1C(=O)N(C)c2cccc3cccc1c23	.	.	.	-9	.
O=C(/C=C/c1ccco1)NCC1OCCc2ccccc21 (stereo not given)	-53	.	32	22	62*
Cc1nn2c(COc3ccc(NC(=O)C(C)C)cc3)nnc2c2ccccc12	-34	0	85*	4	3
Nc1ccc(C(=O)OCC(=O)Nc2ccc3c(c2)OCO3)cc1[N+](=O)[O-]	-33	0	11	-3	52*
CCOC(=O)c1ccc(NS(=O)(=O)N2CCCCCC2)cc1	78*	0	-2	3	14
O=c1c(Cl)c(O)c2cccc3c4ccccc4n1c23	18	-3	28	3	65*
O=C(N/N=C/c1ccc(OC(=O)c2cccc(Br)c2)cc1)c1cccnc1	.	.	.	2	.
